An excerpt weighted towards active compounds, which were near 27% of everything screened.
Pyk2 oligo antag: blocks oligomerization of human Pyk2 in cells. Q293 cells, Pyk2 FERM NanoBiT luminescence; active compounds read low. z-score (the deposit names both 25 µM and 10 µM). hit rate 0.83% among 99,000;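 active means Z-score of -3 or lower, scaled per plate to the spread of control and sample wells; inactive means z-score above -3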;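 further: negative z-score means lost luminescence so less FERM oligomerization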
Cav32 inh: human Cav3.2 channel inhibition, primary screen; O95180; Cav3.2-expressing cells, Fluo-4 calcium fluorescence FDSS; active compounds read low; B-score at 10 µM; hit rate 4% among 100,000; AID 449739;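 active means single-dose well whose peak fluorescence ratio is a statistical outlier from its plate by either plate-standardised score or position-corrected B-score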
CYP2C9 inh: inhibitors of human CYP2C9 | CYP2C9 Supersomes, luciferin-H conversion, luminescence | inhibition, % at 5 µM | hit rate 20% among 96,000;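 active means blocking of liver enzyme CYP2C9 beyond about 50% at 5 µM, limit read from the data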
Target sequence (P11712 whole entry, looked up): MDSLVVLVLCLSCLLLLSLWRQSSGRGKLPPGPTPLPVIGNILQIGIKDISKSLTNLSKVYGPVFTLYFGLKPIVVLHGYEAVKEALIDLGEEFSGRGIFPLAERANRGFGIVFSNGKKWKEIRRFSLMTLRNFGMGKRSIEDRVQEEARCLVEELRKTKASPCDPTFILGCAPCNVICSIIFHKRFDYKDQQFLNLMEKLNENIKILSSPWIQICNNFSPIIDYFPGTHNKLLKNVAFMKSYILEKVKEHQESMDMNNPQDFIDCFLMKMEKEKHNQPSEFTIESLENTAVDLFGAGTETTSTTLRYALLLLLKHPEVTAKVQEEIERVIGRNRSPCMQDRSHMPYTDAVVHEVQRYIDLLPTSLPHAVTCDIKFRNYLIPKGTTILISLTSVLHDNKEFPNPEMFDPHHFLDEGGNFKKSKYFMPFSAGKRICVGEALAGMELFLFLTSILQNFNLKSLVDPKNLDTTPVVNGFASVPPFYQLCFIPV
CYP2C19 act: increases human CYP2C19 enzyme activity; P33261; recombinant CYP2C19, luciferin-H EGE luminescence; active compounds read high; 0 = fully inhibited enzyme, 1 = untreated enzyme; activation factor at 5 µM; 96,000 tested, under 10 active; AID 1025;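 active means activation factor of at least 2 at 5 µM in the primary screen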;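 further: 0 = wells with 2.5 mM tranylcypromine and 1 = vehicle-only wells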
CYP2C9 activ: increases human cytochrome P450 2C9 activity | activation factor at 5 µM | P11712 | hit rate 1.4% among 96,000 | recombinant CYP2C9, luciferin-H conversion, luminescence; active compounds read high; factor 1 = untreated enzyme, 0 = blocked | AID 1024;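 active means activation factor of 2 or more for CYP2C9 at a 5 µM dose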;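 further: 0 = sulfaphenazole-blocked wells and 1 = vehicle-only wells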
CYP2C19 inh: blocks human cytochrome P450 2C19; P33261; inhibition, % at 5 µM; hit rate 21% among 96,000; CYP2C19 Supersomes, luciferin-H EGE luminescence, 30 min;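 active means CYP2C19 inhibition above a set limit at 5 µM in the primary screen, cut at about 50% in these data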;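 further: plate controls were negative control wells for no effect and 2.5 mM tranylcypromine positive control for full effect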
Numbers without * were called inactive; . = no result given.

SMILES	Pyk2 oligo antag	Cav32 inh	CYP2C9 inh	CYP2C19 act	CYP2C9 activ	CYP2C19 inh
COC(=O)c1c(N)sc(C(C)=O)c1C	.	0.31	4.6	1	1	-0.9
O=C1NC2(CCc3ccccc32)C(=O)N1CCOc1ccc(Cl)cc1 (stereo not drawn)	0.36	-4.84*	77.2*	0.9	0.2	5.7
O=C(COc1ccccc1)N1CCN(C(=O)c2cccs2)CC1	0.12	0.259	16.3	0.7	0.8	29.0
CCOc1ccc(C(CC(=O)O)NC(=O)C23CC4CC(CC(C4)C2)C3)cc1 (stereo not drawn)	1.09	1.12	.	.	.	.
O=C(O)C1=C[C@@H](C2CCCCC2)C[C@@H](OCCCCO)O1	.	0.139	.	.	.	.
COC(=O)Cn1c(CCS(=O)(=O)c2ccc(C)cc2)nc2ccccc21	0.78	1.2	12.4	0.3	0.9	65.5*
O=C(c1cc(F)c(F)cc1Cl)N1CCOCC1	0.24	1.51	-9.9	1.2	1.1	-20.6
C#CCNC(=O)C1=C[C@@H](c2coc3ccccc3c2=O)C[C@@H](OCc2ccc(CO)cc2)O1	.	-2.38	.	.	.	.
COc1cccc(NCc2cc3c(C(C)(C)C)nn(-c4ccccc4)c3[nH]c2=O)c1	-1.78	-3.98	81.6*	0.7	0.2	27.6
COc1ccc(-c2cc3nc(C)cc(N4CC(C)CC(C)C4)n3n2)cc1 (stereo not drawn)	-1.52	0.27	.	.	.	.
O=C(O)c1ccc(NS(=O)(=O)c2cc(Cl)ccc2Cl)cc1O	-0.4	0.416	19.8	1	0.8	-0.6
CC1=NNC(=O)C1C(c1ccccc1)C(C#N)C#N (stereo not drawn)	1.2	-0.489	23.8	0.7	0.8	25.3
CCOc1c(Cl)cc(CNC(C)(C)CC(C)(C)C)cc1OC	0.07	0.0914	-4.6	0.1	1	90.9*
Cc1ccccc1NC(=O)C(C)c1cccc(C(=O)c2ccccc2)c1 (stereo not drawn)	-0.81	-2.51	77.7*	0.1	0.2	90.9*
O=S(=O)(Nc1ccc(F)cc1)c1ccc(NC(=S)Nc2ccccc2)cc1	1.41	.	85.6*	0.4	0.1	57.3*
CCN(C(=O)COC(=O)C(Cc1ccccc1)N1C(=O)c2ccccc2C1=O)C1CCS(=O)(=O)C1 (stereo not drawn)	-0.29	-1.85	26.4	0.6	0.7	39.7
COc1ccc(NC(=O)CN2CCC(n3c(C)nc4cc(F)ccc43)CC2)c(OC)c1	0.92	.	18.6	0.6	0.8	35.4
Cc1cccc(NC(=S)NCc2ccc3c(c2)cc(C)n3C)c1C	.	-3.22	.	.	.	.
CC(=O)Nc1ccc(S(=O)(=O)NC2(C(F)(F)F)N=C(c3ccccc3)NC2=O)cc1 (stereo not drawn)	1.56	0.866	2.9	1.1	1	-8.6
Clc1cccc(-c2nc(-c3ccccn3)no2)c1	-0.76	0.0211	32.9	0.5	0.7	51.4*
O=C(c1ccncc1)N(Cc1ccccc1)Cc1nc2ccccc2c(=O)[nH]1	-0.92	1.23	92.7*	0.4	0.1	55.7*
COC(=O)c1cccc(N2C(=O)c3ccccc3S2(=O)=O)c1	0.73	-0.0556	27.9	0.6	0.7	40.7
COc1ccccc1CN1C(=O)CCC1(C)C(=O)NC1CCCCCC1 (stereo not drawn)	0.13	0.41	-13.7	0.5	1.1	47.3
O=C(CN(C1CCCCC1)S(=O)(=O)c1ccc(F)cc1)Nc1ccc2c(c1)OCO2	-1.62	-5.56*	.	.	.	.
CC(=O)Nc1sc2c(c1CN1CCN(c3ccc(F)cc3)CC1)CCCC2	-1.39	0.414	29.5	0.1	0.7	86.2*
SMILES	Pyk2 oligo antag	Cav32 inh	CYP2C9 inh	CYP2C19 act	CYP2C9 activ	CYP2C19 inh
CCOc1ccc(-c2c(C(=O)N/N=C/c3ccc(OC)cc3)nnn2-c2nonc2N)cc1	1.29	.	.	.	.	.
O=C(O)C1C2C=CC3(CN(Cc4ccccn4)C(=O)C13)O2 (stereo not drawn)	2.11	0.205	-26.9	1.3	1.3	-30.3
CCOC(=O)c1sc(=S)n(-c2ccccc2)c1SC	-0.34	0.446	48.5	0.4	0.5	58.3*
O=S1(=O)c2cccc3cccc(c23)N1Cc1ccc(-c2nnco2)cc1	-0.63	-0.402	53.4*	0.3	0.5	67.7*
CC(NC(=O)c1ccccc1NC(=O)c1ccco1)c1ccccc1 (stereo not drawn)	-0.42	1.84	69.6*	0.6	0.3	36.4
CC(C)NC(=O)c1ccc(COCC(F)(F)C(F)F)cc1	0.64	0.377	-23.4	0.2	1.2	83.5*
Cc1cccc(NC(=O)CSc2ncnc3c2oc2ccccc23)c1	.	-0.878	62.7*	0.6	0.4	37.6
Cc1nc(N2CCOCC2)[nH]c(=O)c1CCC(C)C	-0.27	0.53	-31.0	1.1	1.3	-10.4
COc1cc(C)nc2nc(SCc3ccccc3)nn12	0.92	-0.48	-32.1	0.8	1.3	23.4
O=C(Nc1cccc2cccc(NC(=O)c3ccco3)c12)c1ccco1	0.03	0.229	-3.7	0.3	1	69.4*
O=C(O)CCCSCC(=O)Nc1ccccc1	-0.25	0.349	-16.6	1	1.2	2.2
O=C(COc1cccc(NC(=O)c2cccc([N+](=O)[O-])c2)c1)c1ccc(Br)cc1	-0.3	-3.28	65.7*	0.6	0.3	38.0
Nc1nnc(SCC(=O)N2CCN(Cc3ccccc3)CC2)s1	0.47	0.0307	52.9*	0.3	0.5	68.4*
O=C(CN1C(=O)CCC1=O)Nc1nc(-c2cccs2)cs1	-1.23	0.129	4.9	0.9	1	7.0
CCOC(=O)CN1C(=O)C(Sc2n[nH]c(-c3ccc(O)cc3)n2)CCc2ccccc21 (stereo not drawn)	-1.46	-6.47*	93.5*	0.2	0.1	81.6*
CCOc1ccc(NC(=O)CSc2nnc(Cc3cccn3C)n2-c2ccc(F)cc2)cc1	.	-7.43*	35.8	0.9	0.6	12.1
CCOc1ccc(C(=O)Nc2c3c(nn2C(C)(C)C)CSC3)cc1OCC	-0.05	-3.33*	18.1	0.9	0.8	11.8
COCCOC(=O)C1=C(C)NC(SCC(=O)NC(C)(C)C)=C(C#N)C1c1ccco1 (stereo not drawn)	.	-0.504	86.2*	0.2	0.1	82.0*
CS(=O)(=O)N(CC(=O)N1CCN(Cc2ccc3c(c2)OCO3)CC1)Cc1ccc(Cl)cc1	0.29	-1.37	61.6*	0.5	0.4	46.3
O=C1c2ccccc2C(=O)N1CCCn1nnc(-c2ccc(N3CCOCC3)cc2)n1	-0.58	-0.196	19.1	1.1	0.8	-9.7
O=C(Nc1ncc(Br)s1)C(Cc1ccccc1)n1cccc1 (stereo not drawn)	.	-4.48*	97.3*	0.1	0	88.4*
Cc1csc(NC(=O)c2sc3nc(-c4cccs4)ccc3c2N)n1	.	-5.44*	81.2*	0.4	0.2	58.8*
CN1CCN(c2nc3nonc3nc2N2CCN(C)CC2)CC1	0.81	0.746	8.5	0.9	0.9	5.3
O=C(NC(Cc1ccccc1)C(=O)O)/C(=C\c1ccc(F)cc1)NC(=O)c1ccccc1 (stereo not drawn)	-0.41	-0.586	7.7	1	0.9	-1.4
COc1ccc(NC(C)=O)cc1NC(=O)CSc1nnc(-c2cccnc2)n1C	0.96	-0.858	-9.5	1	1.1	4.4
